Consider seven molecules from PubChem BioAssay (EPA / NIEHS).

Structures are written as SMILES. Inconclusive results are not listed. Active and inactive are the calls of the source. Rule for the calls, unless noted: active = hit-call score of the fitted dose curve at least 0.9, where 1 is the maximum; inactive = score below 0.9.

Assay [1] can be described thus: CCTE_Shafer_MEA_acute_burst_percentage_std: CCTE's Neural Acute Assay for Standard Deviation of Burst Percentage, Shafer Lab (AID 2284018).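 Note: fitted in the negative direction so actives lower burst percentage SD.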 In a few lines: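 Primary rat cortical neurons on 16-electrode MEA wells were recorded 40 min at baseline (DIV 13 or 15), then 40 min after compound (0.03-40 uM), at 37 C. Well value is SD across electrodes of spikes-in-bursts/total spikes; endpoint is percent change, DMSO-referenced.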

Assay [2] can be described thus: CCTE_Shafer_MEA_acute_per_network_burst_spike_number_mean: CCTE's Neural Acute Assay for Average Number of Spikes in a Network Burst, Shafer Lab (AID 2284019).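 For AC50: curve fitted for loss of signal so actives reduce spikes per network burst.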 In a few lines:
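Primary rat cortical neurons on 16-electrode MEA wells, DIV 13 or 15, 37 C; 40-min baseline then 40-min recording with compound (0.03-40 uM). Spikes per network burst (total spikes/number of bursts) expressed as percent change from baseline, DMSO reference.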

Assay [3] in a line: CCTE_Shafer_MEA_acute_per_network_burst_spike_number_std: CCTE's Neural Acute Assay for Standard Deviation of Number of Spikes in a Network Burst, Shafer Lab (AID 2284020).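 Note: fitted for decrease in spike-number SD versus DMSO so actives lower it.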 The essentials:
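Primary rat cortical neurons on 48-well MEAs (16 electrodes/well) recorded at DIV 13 or 15: 40-min baseline, then 40 min with compound (0.03-40 uM), 37 C. Value is percent change in SD of spikes per network burst, relative to DMSO.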

Assay [4] is described as follows: CCTE_Shafer_MEA_acute_per_network_burst_electrodes_number_mean: CCTE's Neural Acute Assay for Mean Number of Electrodes in a Network Burst, Shafer Lab (AID 2284021).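 Note: curves fitted for decreases only so hits reduce electrodes per burst.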 The essentials:
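Rat primary cortical neurons on 48-well MEAs, DIV 13 or 15, were treated at 0.03-40 uM. Spikes were detected at 8x rms noise and recorded at 37 C. The mean electrodes per network burst in a 40 min exposure recording was expressed as percent change from a 40 min baseline.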

Assay [5] is described as follows: CCTE_Shafer_MEA_acute_cross_correlation_area: CCTE's Neural Acute Assay for Area of Cross Correlation, Shafer Lab (AID 2284024).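 Note: curves fitted for loss of cross-correlation area so actives lower synchrony.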 In a few lines:
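Rat primary cortical neurons on 48-well MEA, DIV 13 or 15; compounds 0.03-40 uM. Baseline and post-exposure 40 min recordings at 37 C; percent change in area under pooled inter-electrode cross-correlation near zero lag, relative to DMSO.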

Assay [6] is described as follows: CCTE_Shafer_MEA_acute_synchrony_index: CCTE's Neural Acute Assay for Synchrony, Shafer Lab (AID 2284027).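 Note: network synchrony index of spontaneous spiking in primary rat cortical neurons on MEAs; fitted for loss of signal so actives lower synchrony relative to DMSO.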 In a few lines:
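Primary rat cortical neurons on 16-electrode MEA wells were recorded 40 min at baseline (DIV 13 or 15) and 40 min after compound (0.03-40 uM) at 37 C. Synchrony index (0-1) expressed as percent change from baseline, versus DMSO.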

Assay [7] can be described thus: CCTE_Shafer_MEA_acute_LDH: CCTE's Lactate Dehydrogenase Assay for Cytotoxicity in the Neural Acute Assay, Shafer Lab (AID 2284086; active = hit-call score of the fitted dose curve at least 0.9, where 1 is the maximum;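 note: active means LDH release rises above DMSO vehicle level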). In a few lines:
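Primary rat cortical neurons on 48-well MEA plates, treated on day 13 or 15 post-plating. After the 40-min recording with compound, medium LDH release was read by absorbance at 490 nm. Gain of signal was fitted against DMSO negative control.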

Assay [8] can be described thus: CCTE_Shafer_MEA_dev_bursting_electrodes_number: CCTE's Neural Network Formation Assay for Number of Bursting Electrodes, Shafer Lab (AID 2284043; active = hit-call score of the fitted dose curve at least 0.9, where 1 is the maximum;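 for AC50: potency is for loss of bursting electrodes relative to DMSO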). In a few lines: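 Primary rat cortical neurons were cultured on PEI-coated 48-well MEA plates (16 electrodes/well) and exposed from plating through day 12, with compound renewed at feeds on DIV 5 and 9. Electrodes bursting ≥1 per 2 min were counted on DIV 5, 7, 9, 12; trapezoidal AUC taken.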

The nature of assay [9]: CCTE_Shafer_MEA_dev_LDH: CCTE's Lactate Dehydrogenase Assay for Cytotoxicity in the Neural Network Formation Assay, Shafer Lab (AID 2284068; active = hit-call score of the fitted dose curve at least 0.9, where 1 is the maximum;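 note: exposure for twelve days from plating with re-dosing on DIV 5 and 9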). The essentials:
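Primary rat cortical neurons were cultured on PEI-coated MEA plates and exposed from plating through day 12, with compound renewed at medium changes on DIV 5 and 9. LDH activity was read spectrophotometrically; loss of signal versus DMSO indicates reduced viability.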

Assay [10] can be described thus: IUF_NPC1a_proliferation_area_72hr: Leibniz Research Institute for Environmental Medicine (IUF) 72-hour Neural Progenitor Cell Proliferation Area Assay (NPC1a) (AID 2284208). In a few lines: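 Single 0.25–0.35 mm human fetal neural progenitor spheres in proliferation medium with EGF and FGF, exposed 72 h from plating without renewal at 37C, pH 7.2-7.6. Sphere area growth measured by automated phase-contrast imaging, relative to DMSO.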

Assay [11] is described as follows: IUF_NPC1_viability_72hr: Viability Assessment at 72 hours in the Leibniz Research Institute for Environmental Medicine (IUF) Neural Progenitor Cell Proliferation Assay (NPC1) (AID 2284209). The essentials: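 Human fetal-cortex neural progenitor spheres (0.25–0.35 mm, one per well) grown in EGF/FGF proliferation medium at 37C, pH 7.2-7.6, exposed 72 h without renewal; viability read as alamar blue resazurin-to-resorufin fluorescence relative to DMSO.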

Assay [12] can be described thus: IUF_NPC2c_oligodendrocyte_migration_120hr: Leibniz Research Institute for Environmental Medicine (IUF) 120-hour Neural Progenitor Cell Migration Assay for Oligodendrocyte Migration (NPC2c) (AID 2284297).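 Note: O4-positive oligodendrocyte migration distance divided by radial glia migration distance.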 The essentials: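 Human fetal neural progenitor spheres (0.3 mm) are plated on poly-D-lysine/laminin in N2 differentiation medium and exposed for 120 h, with half-medium renewal at day 3. Oligodendrocyte (O4+) migration distance comes from ICC imaging, normalised to radial glia migration.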

Assay [13] is described as follows: IUF_NPC2a_radial_glia_migration_120hr: Leibniz Research Institute for Environmental Medicine (IUF) 120-hour Neural Progenitor Cell Migration Assay for Radial Glia Migration (NPC2a) (AID 2284298). In a few lines: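 Human fetal-cortex neural progenitor spheres (0.3 mm) plated on poly-D-lysine/laminin in N2 differentiation medium, exposed 120 h at 37C with half-medium renewal at day 3. Radial glia migration distance (um) measured from Hoechst-stained nuclei images; DMSO baseline.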

A short description of assay [14]: IUF_NPC2b_neuronal_migration_120hr: Leibniz Research Institute for Environmental Medicine (IUF) 120-hour Neural Progenitor Cell Migration Assay for Neuron Migration (NPC2b) (AID 2284300). In a few lines: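 0.3 mm hNPC spheres on poly-D-lysine/laminin in N2 differentiation medium exposed 120 h, half-medium refresh day 3; 7 concentrations, DMSO max 0.1%. Neuron (TUBB3) distance from sphere core by ICC imaging, normalised to radial glia migration.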

A short description of assay [15]: IUF_NPC3_neuronal_differentiation_120hr: Leibniz Research Institute for Environmental Medicine (IUF) 120-hour Neuronal Differentiation Assay (NPC3) (AID 2284301). The essentials: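 Primary human fetal neural progenitor spheres (GW 16-19, 0.3 mm) plated on poly-D-lysine/laminin in N2 medium, exposed from day 0 for 120 h with half-medium refresh at day 3. TUBB3+ cells as percent of Hoechst nuclei in migration area; DMSO baseline.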

The nature of assay [16]: IUF_NPC4_neurite_length_120hr: Leibniz Research Institute for Environmental Medicine (IUF) 120-hour Neuronal Morphology Assay for Neurite Length (NPC4) (AID 2284302). In a few lines: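 Human fetal cortex (GW 16-19) neural progenitor spheres, 0.3 mm, were plated on poly-D-lysine/laminin in N2 differentiation medium and exposed from day 0 for 120 h, half-feeding at day 3. Mean TUBB3+ neurite length (µm) came from skeletonized images, relative to DMSO.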

A short description of assay [17]: IUF_NPC4_neurite_area_120hr: Leibniz Research Institute for Environmental Medicine (IUF) 120-hour Neuronal Morphology Assay for Neurite Area (NPC4) (AID 2284305; active = hit-call score of the fitted dose curve at least 0.9, where 1 is the maximum). In a few lines:
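Human fetal cortex-derived neural progenitor spheres (0.3 mm, GW 16-19) plated on poly-D-lysine/laminin in N2 differentiation medium and exposed from day 0 for 120 h across 7 concentrations plus solvent control. Neurite area is mean pixel area per TUBB3-positive neuron via skeletonization, analysed relative to DMSO.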

A short description of assay [18]: IUF_NPC2-5_cytotoxicity_72hr: Cytotoxicity Assessment at 72 hours in the Leibniz Research Institute for Environmental Medicine (IUF) Neural Progenitor Cell Migration and Differentiation Assay for Cytotoxicity (NPC2-5) (AID 2284306; active = hit-call score of the fitted dose curve at least 0.9, where 1 is the maximum;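 note: LDH release into supernatant measured by resorufin fluorescence marking membrane damage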). The essentials:
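Human fetal (GW 16-19) neural progenitor spheres, 0.3 mm, plated on poly-D-lysine/laminin in N2 differentiation medium and exposed from day 0 to 7 concentrations plus solvent control (DMSO ≤0.1%). LDH-dependent resazurin-to-resorufin fluorescence in supernatant at 72 h.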

Assay [19] can be described thus: IUF_NPC2-5_cytotoxicity_120hr: Cytotoxicity Assessment at 120 hours in the Leibniz Research Institute for Environmental Medicine (IUF) Neural Progenitor Cell Migration and Differentiation Assay (NPC2-5) (AID 2284307; active = hit-call score of the fitted dose curve at least 0.9, where 1 is the maximum). The essentials: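 Human fetal (GW 16-19) neural progenitor spheres (0.3 mm) plated on poly-D-lysine/laminin in N2 differentiation medium, exposed 120 h with half-medium renewal at day 3; 7 concentrations plus solvent control, DMSO ≤0.1%. LDH release in supernatant read by resorufin fluorescence.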

The nature of assay [20]: IUF_NPC2-5_cell_number_120hr: Cell Number Assessment at 120 hours in the Leibniz Research Institute for Environmental Medicine (IUF) Neural Progenitor Cell Migration and Differentiation Assay (NPC2-5) (AID 2284308).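 Note: count of Hoechst-stained nuclei in migration zone around plated human neural progenitor spheres.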 The essentials: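 Human fetal neural progenitor spheres (0.3 mm) plated on poly-D-lysine/laminin in N2 differentiation medium, exposed five days across 7 concentrations with half-medium refresh at day 3. Hoechst-positive nuclei counted in migration area at 120 h, relative to DMSO.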

As for `O=c1c2ccccc2c(=O)c2c1cc(Cl)c1[nH]c3c([nH]c12)c(Cl)cc1c(=O)c2ccccc2c(=O)c13`, the outcome in assay [1], in assay [2], in [3], in assay [4], in [5] and in assay [6] was inactive. For the same molecule, the molecule was classed as inactive in assay [7].
Take `Cc1ccc(OP(=O)(Oc2ccc(C)cc2)Oc2ccc(C)cc2)cc1` (tested in a mixture with another compound): the AC50 in assay [1] is 3.66 µM (active); in assay [2], 3.4 µM (active); in assay [3], 3.32 µM (active); in assay [4] it was 7.68 µM (active); in assay [6], 6.01 µM (active). Moreover, the outcome in assay [5], in assay [8], in assay [9], in assay [7], in assay [10] and in assay [11] was inactive. For the same molecule, the call in [12], in assay [13], in [14], in [15], in assay [16] and in assay [17] was inactive. In addition, the molecule was classed as inactive in assay [18], in assay [19] and in assay [20].
Turning to `CC1CCCC1.[C-]#[O+].[C-]#[O+].[C-]#[O+].[Mn]`, the molecule was classed as inactive in assay [8] and in assay [9].
In the case of `CC1(C)[C@H](C(=O)O[C@H](C#N)c2cccc(Oc3ccccc3)c2)[C@@H]1C=C(Br)Br`, the AC50 in assay [1] was 2.72 µM (active); in assay [2], 1.5 µM (active); in assay [3], 0.642 µM (active); in [5] it was 0.203 µM (active); in assay [6], 0.866 µM (active); in [8] it was 3.71 µM (active). Besides, the values for the AC50 in assay [13], in assay [18] and in assay [20] were 0.0654 µM (active), 3.53 µM (active) and 0.461 µM (active), respectively. For the same molecule, the outcome in [4], in assay [7], in assay [10], in [11], in assay [12] and in assay [14] was inactive. Moreover, the outcome in [15], in assay [16], in [17] and in assay [19] was inactive.
Regarding `COc1ccc(CO)cc1`, the outcome in assay [1], in assay [3], in [4], in assay [5] and in [7] was inactive. Also, the figures for the AC50 in assay [2] and in assay [6] were 25.4 µM (active) and 3.81 µM (active), respectively.
Regarding `CC(C)CCCCCCCOP(=O)(Oc1ccccc1)Oc1ccccc1`, the result in assay [8], in assay [9], in assay [10], in [11], in [12] and in assay [13] was inactive. The call in assay [14], in assay [15], in assay [16], in assay [17], in assay [18] and in [19] was inactive. The outcome in assay [20] was inactive.
As for `CNC(=N[N+](=O)[O-])NCC1CCOC1` (stereo not given), the outcome in assay [9], in [10], in assay [11], in [12], in assay [13] and in [14] was inactive. Moreover, the molecule was classed as inactive in [15], in [16], in [17], in assay [18], in assay [19] and in [20].

One may read the AC50 as the concentration at which the activity in the assay is half-maximal.
